The list is not random: actives were taken first. Their share in the collection is about 1.2%.
GALK inh – blocks human galactokinase activity; Purified GALK, Kinase-Glo residual ATP luminescence; Potency, µM (top dose mostly 57.5 µM), for the others: at the highest dose activity change, negative = inhibition, hits mostly inhibitors; actives 0.007% (n = 270,000)
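Galactose (100 uM) and ATP (35 uM) were turned over by 5 nM GALK for 1 h at RT. Kinase-Glo Plus then converted the remaining ATP into a luminescent signal.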
TrxR1 substrate – is turned over as a substrate by rat TrxR1 | actives 0.01% (n = 390,000) | purified TrxR1 substrate turnover, NADPH consumption readout | O89049 | AID 588456 | Potency, µM (titrated, usually from 114 µM), inactives show top-dose activity change, negative = substrate turnover; note: nearly all actives have a fitted effect of over 50% in size
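Rat TrxR1, dispensed at 90 nM, was prereduced with 400 uM NADPH (final) for 5 min at ~22 deg C, then incubated with compound 15 min before 400 uM selenite. A first-read NADPH fluorescence drop versus no-compound background flagged substrates.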
NPSR antag – blocks cAMP signaling of the human neuropeptide S receptor; Q6W5P4; CHO-NPSR cells, cAMP TR-FRET, antagonist mode; Potency, µM (top dose mostly 38.3 µM), inactives show at the highest dose activity change, negative = inhibition, most hits filed as inhibitors; actives 1% (n = 220,000); AID 1461; note: nearly all actives have a fitted effect of over 50% in size
Target sequence (Q6W5P4 whole entry, looked up): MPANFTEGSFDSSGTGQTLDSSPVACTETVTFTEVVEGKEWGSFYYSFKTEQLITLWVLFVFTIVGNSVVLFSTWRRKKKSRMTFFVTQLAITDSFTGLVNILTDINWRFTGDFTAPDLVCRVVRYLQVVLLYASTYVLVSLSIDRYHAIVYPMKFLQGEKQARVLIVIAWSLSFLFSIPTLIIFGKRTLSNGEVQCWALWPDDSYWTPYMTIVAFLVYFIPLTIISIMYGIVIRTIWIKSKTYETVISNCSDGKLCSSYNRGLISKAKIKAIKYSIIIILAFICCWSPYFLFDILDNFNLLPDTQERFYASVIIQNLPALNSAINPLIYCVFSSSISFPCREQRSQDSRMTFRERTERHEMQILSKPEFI
rTrxR1 inhibitor – inhibitors of rat thioredoxin reductase 1 | O89049 | recombinant rTrxR1, NADPH fluorescence consumption, selenite substrate | Potency, µM (doses to about 114 µM), for inactives: at the highest dose activity change, negative = inhibition, most hits filed as inhibitors | actives 1% (n = 390,000); note: nearly all actives have a fitted effect of over 65% in size
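Rat TrxR1 (90 nM in the dispensed reagent) was pre-reduced with 400 uM NADPH for 5 min at room temperature, then incubated with compound for 15 min. After 400 uM selenite was added, NADPH fluorescence (Ex 340/Em 450 nm) was followed for 8 min.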
* = called active by the depositor; ! = not active in a repeat; [ ] = dose if it differs, or a comment. Calls come from the whole dose curve; as a rule, active = well fitted curve in the direction sought with a large enough effect; inconclusive = small, poorly fitted or top-dose-only effect, or another doubt; inactive = no such curve, though single readings can be large; an effect the other way counts as inactive or inconclusive. % is set by controls: 0 for no effect and ±100 for the full control effect; potency is the fitted concentration of half-maximal effect.

O=C(NCc1ccco1)C1Cc2ccccc2CN1C(=O)c1ccco1 (stereo unspecified) was read as GALK inh 6.8%, TrxR1 substrate -20.5%[11.4 µM], NPSR antag 5.2% and rTrxR1 inhibitor -43.0%.
`Cc1ccccc1CS(=O)(=O)Cc1ccc(C(=O)NCc2ccco2)o1` gave GALK inh -0.4%, TrxR1 substrate -5.1%, NPSR antag 0.6%[46.1 µM] and rTrxR1 inhibitor 79.4µM*.
`Cc1cc(C)cc(Cn2ncc(Cl)c(Cl)c2=O)c1` gave GALK inh -0.4%, TrxR1 substrate 3.8%, NPSR antag inconclusive and rTrxR1 inhibitor 6.31µM*.
For Cc1cc(O)c(C(c2ccc(F)cc2)N2CCN(c3ccccc3)CC2)c(=O)n1Cc1ccco1 (stereo unspecified) the results were TrxR1 substrate 4.8%[57.1 µM] and rTrxR1 inhibitor inconclusive.
Screening CC(C)(C)OC(=O)COc1cc(OCC(=O)OC(C)(C)C)c2c(=O)cc(-c3ccccc3)oc2c1 returned GALK inh -3.0%, TrxR1 substrate -1.4%, NPSR antag 6.31µM* and rTrxR1 inhibitor -4.9%.
For CC1CCCCN1CCCNC(=O)c1cc(Sc2cccc(Cl)c2)nc2ccccc12 (stereo unspecified) the results were TrxR1 substrate -0.6%[57.1 µM] and rTrxR1 inhibitor 1.7%[57.1 µM].
CC(C)=CC(=O)OCC(=O)Nc1ccccc1Cl was read as GALK inh 1.3%, TrxR1 substrate -7.1%, NPSR antag -5.7%[46.1 µM] and rTrxR1 inhibitor -13.4%.
CN(C)/[N+]([O-])=N/Oc1cc(F)c([N+](=O)[O-])cc1[N+](=O)[O-] was read as TrxR1 substrate -9.6% and rTrxR1 inhibitor 20µM*.
`O=C(/C=C1\NC2(CCCC2)Cc2ccccc21)C(=O)N/N=C/c1ccc(O)c(O)c1` gave GALK inh 0.4%, TrxR1 substrate -15.3%, NPSR antag 12.6µM* and rTrxR1 inhibitor -13.5%.
Screening COc1cc(/C=C2/C(=O)c3cccc([N+](=O)[O-])c3C2=O)c(Br)cc1O returned GALK inh -3.5%, TrxR1 substrate -16.4%, NPSR antag 10µM* and rTrxR1 inhibitor 28.2µM*.
O=[N+]([O-])c1ccc(/C=C2\CCC(C3=CCCC3)=C2N2CCOCC2)cc1 was read as GALK inh 2.2%, TrxR1 substrate -9.6%, NPSR antag -19.2% and rTrxR1 inhibitor 39.8µM*.
Screening CC(C)(C)C1CCc2c(sc(NC(=O)Cn3nnc(-c4ccccc4Cl)n3)c2C#N)C1 (stereo unspecified) returned TrxR1 substrate -1.3% and rTrxR1 inhibitor 10.4%.
For CC1=C(c2ccc(F)cc2)S(=O)(=O)NC1=NCc1ccccc1Cl the results were TrxR1 substrate -0.8%[57.1 µM] and rTrxR1 inhibitor 9.9%[57.1 µM].
COC(=O)N1C(=O)[C@](CC(C)C)(c2ccccc2)N1C(=O)OC was read as TrxR1 substrate -6.3% and rTrxR1 inhibitor 2µM*.
`COc1cccc(NC(=O)c2c(C(=O)Nc3ccccc3)sc3nc(C)cc(=O)n23)c1` gave TrxR1 substrate 4.2% and rTrxR1 inhibitor -4.8%.
`Cc1cn(C)c(CC(=O)Nc2cccc(Cl)c2C)c1C(=O)O` gave TrxR1 substrate 1.9%[57.1 µM] and rTrxR1 inhibitor 5.0%[57.1 µM].
Screening O=C(N/N=C/C(Cl)=C/c1ccc([N+](=O)[O-])cc1)C(=O)Nc1cccc(C(=O)O)c1 returned GALK inh -4.1%, TrxR1 substrate -16.8%, NPSR antag 4.5% and rTrxR1 inhibitor 79.4µM*.
For CN(C)c1ccc(C=O)cc1Cl the results were TrxR1 substrate -9.4% and rTrxR1 inhibitor -2.6%.
`COc1cc2ncnc(N3CCN(C(=O)Nc4ccc(Oc5ccccc5)cc4)CC3)c2cc1OC` gave TrxR1 substrate -2.5% and rTrxR1 inhibitor 3.0%.
Screening CCN(C(=O)CSc1nnc(-c2cc(OC)c(OC)c(OC)c2)o1)c1ccccc1 returned TrxR1 substrate -7.8% and rTrxR1 inhibitor 44.7µM*.
For COc1cccc(-c2n[nH]c(=S)n2Cc2ccco2)c1 the results were GALK inh 0.7%, TrxR1 substrate -6.2%, NPSR antag 13.0% and rTrxR1 inhibitor 39.8µM*.
Screening COCc1cc(=O)[nH]c(SCCS(=O)(=O)c2ccc(Cl)cc2Cl)n1 returned TrxR1 substrate 5.9%, NPSR antag -38.8% and rTrxR1 inhibitor 1.26µM*.
For O=C(O)c1ccccc1-c1ccc(/C=C2\SC(=O)N(c3ccccc3)C2=O)o1 the results were GALK inh 1.2%, TrxR1 substrate -8.0% and rTrxR1 inhibitor -25.9%.

Assay outcomes (PubChem)
